# Results taken from ChEMBL document CHEMBL3988442, “University of Dundee, Small-Polar-MMV Screening Library” (2021).
# The whole screen tested about 48,000 compounds, of which about 13,000 (27%) showed an effect of 50% or more. The list shows a part of the results.
# Tested on: Wolbachia pipientis
# Test: Anti-Wolbachia Cell-Based Screen
# Type: functional
# Design: scale not given: in the data most compounds retested in dose-response had high values
# Conditions: 5 µM
row,SMILES,Percent Effect
1,Cn1cccc1C(=O)N1CCC2(CC1)c1nc[nH]c1CCN2S(C)(=O)=O,-21.07%
2,CC1CN(C(=O)C2(c3ccc(F)cc3F)CCOCC2)CCO1 (stereo unspecified),-18.6%
3,Cc1nsc(NC(=O)NC2(CN3CCOCC3)CCCC2)n1,-3.665%
4,COCCC(=O)N1CC[C@@H](N2CCN(C)CC2)[C@@H]1Cc1ccccc1,-8.117%
5,CN(C)C(=O)Cn1c2c(ccc1=O)CCN(Cc1cnn(C)c1)CC2.O=C(O)C(F)(F)F,120.2%
6,CN1CCN(c2nc(-c3cnn(C)c3)cs2)CC1,4.898%
7,O=C1NCCCCC1Sc1nnc(-c2cccnc2)n1C1CC1 (stereo unspecified),-7.436%
8,CN(CCNC(=O)Nc1cnn(C)c1)Cc1ccc(F)cc1,113%
9,CC(C)c1cc(NCc2csc(N(C)C)n2)nc(N)n1,-34.84%
10,CCn1cnnc1CNC(=O)N1CCOC(c2ccccc2Cl)C1 (stereo unspecified),-10.89%
11,Cn1nc(C#N)c2c1CN(C(=O)c1c[nH]cn1)CCC2,-11.9%
12,CC(NC(=O)Nc1ccc(S(C)(=O)=O)cc1)c1ccc2c(c1)CC(=O)N2 (stereo unspecified),11.72%
13,Cc1cc(CN(C)C(=O)NCc2cccc(N3CCCC3=O)c2)no1,2.405%
14,Cc1ncsc1CNc1cccc(OCCN2CCCC2)c1,8.667%
15,CSCC(CCO)NC(=O)Nc1cccc(Br)c1 (stereo unspecified),-3.109%
16,CC(NCCCc1cnn(C)c1)c1ccc(Cl)s1 (stereo unspecified),3.726%
17,CC(NC(=O)Cc1ccccc1F)C(=O)N1CCS(=O)(=O)CC1 (stereo unspecified),-3.92%
18,CCc1nnc2n1CCN(C(=O)c1cn(-c3ccccc3)nn1)C2,104.4%
19,Cn1cc(CN(C(=O)c2ccc3ncsc3c2)C2CC2)cn1,77%
20,COc1ccc(CN(C)Cc2cccc(C#N)c2)c(OC)c1,0.7087%
21,Cn1c(=O)c2sccc2n(Cc2ccccc2)c1=O,-1.761%
22,CCN1C[C@H]2CCN(C(=O)c3cc[nH]n3)CC[C@H]2S1(=O)=O,7.026%
23,c1cc(-c2noc(C3CCC3)n2)cc(N2CCCCC2)n1,-13.71%
24,CN1CCCN(C(=O)c2cccn2-c2ccc3c(c2)OCCO3)CC1,88.31%

row,SMILES,Percent Effect
1,CN(C)S(=O)(=O)N1CC[C@]2(C[C@H](Oc3ncccc3F)CO2)C1.O=C(O)C(F)(F)F,-14.15%
2,Cc1cc(C)n(CC(C)NC(=O)c2cc(C(C)C)on2)n1 (stereo unspecified),-21.21%
3,O=C(c1ccc2c(c1)CCO2)N1CCN(c2ncccn2)CC1,13.67%
4,Cc1ccc(CN(Cc2ccccn2)C2CC(C)(C)NC(C)(C)C2)s1.O=C(O)CC(O)(CC(=O)O)C(=O)O,-1.083%
5,N#Cc1cc(NC(=O)c2cc[nH]n2)ccc1N1CCC(O)CC1,-7.892%
6,Cn1cc(C(=O)N[C@@H]2CN(Cc3cccs3)[C@@H]3CCCO[C@@H]32)cn1.O=C(O)C(F)(F)F,-10.01%
7,O=C(Nc1cccnc1)C1=Cc2ccccc2OC1,18.82%
8,O=C1NCCCCC1NS(=O)(=O)N1CCCCCC1 (stereo unspecified),41.49%
9,CSc1ccccc1CN1CCCn2nc(CNC(=O)N(C)C)cc2C1,2.043%
10,N#Cc1cccc(CN2CCN(Cc3cscn3)CC2)c1,-8.185%
11,O=C(CN1CCCS1(=O)=O)Nc1cccc(COC2CCCCC2)c1,13.44%
12,Cn1cc(CNC[C@H]2Cn3ccnc3CO2)c2ccccc21,-9.127%
13,Cc1n[nH]c(C)c1-c1cc(-c2cc[nH]c2)nc(N)c1C#N,123.5%
14,O=C(NC[C@H]1OC[C@@H](NCc2ccccc2F)[C@@H]1O)c1ccc(F)cc1,-2.288%
15,NC(=O)c1cccc(OCC(=O)N2CCCC(n3ccnc3)C2)c1 (stereo unspecified),113%
16,Cc1ccc(CC(=O)N2CC[C@@H]3NC(=O)CC[C@@H]32)cc1,-5.727%
17,Cc1nc(C)n(CC2CCCCN2Cc2cscn2)n1 (stereo unspecified),10.69%
18,CC(C)CN1CCN(C(=O)c2cccnc2-n2cncn2)CC1,-9.606%
19,Cc1ccc(CC(=O)N2CCOC(c3nc(C)n[nH]3)C2)cn1 (stereo unspecified),12.26%
20,CN(C)c1cc(CNC(=O)c2ccc(F)cc2F)ccn1,0.296%
21,CC(C(=O)N1CCN(c2ccccc2Cl)CC1)n1cncn1 (stereo unspecified),9.073%
22,CC(=O)N1CCC(N2CC[C@H](c3nc4cc(C)ccc4o3)C2)CC1,-0.1678%
23,COc1cccc2c1OCC(CNc1ccc(C)nn1)C2 (stereo unspecified),-0.7094%
24,COCCN1CCC(c2nc3ccc(NC4CCC4)cn3n2)CC1.O=C(O)C(F)(F)F,99.27%

row,SMILES,Percent Effect
1,Cc1cc(F)ccc1OC1(C(=O)O)CCN(Cc2nccn2C)CC1,-12.18%
2,Cc1cc(C(=O)N2CCc3nnc(N(C)C)cc3C2)c(C)n1C1CC1,2.988%
3,Cn1ccc(CN2CCCC23CCN(Cc2ccccc2F)CC3)n1.O=C(O)C(F)(F)F.O=C(O)C(F)(F)F,125.7%
4,CCS(=O)(=O)N1CCCC2(COCCN(c3nnc(C)o3)C2)C1.O=C(O)C(F)(F)F (stereo unspecified),-4.041%
5,CC(=O)N1CCC(c2cc(C(F)(F)F)n3ccnc3n2)CC1,1.424%
6,COCC(=O)N1CCN2C(=O)OC[C@H]2C1,-11.81%
7,CCc1nc(C)c(C(=O)N2C[C@H]3CC[C@@H]2CN(S(=O)(=O)N(C)C)C3)s1,8.94%
8,OCCN1CCN(Cc2coc(-c3cccc(Cl)c3)n2)CC1,116.8%
9,Cc1ccc(S(=O)(=O)NC(=O)C2(c3ccccc3)CCC2)c(C)c1,104.1%
10,Cc1sc(-n2cnnn2)c(C(=O)NC(C)C)c1C,78.35%
11,COCCn1cnc2ccc(NC(=O)c3c(C)noc3C)cc2c1=O,114.6%
12,CCN(Cc1ccoc1)C(=O)NC1CCN(CC2CC2)C1 (stereo unspecified),-6.123%
13,Cc1nccn1C1CCCN(C(=O)c2ccc3c(c2)NC(=O)CO3)C1 (stereo unspecified),3.537%
14,CC(C)COCC1CN(Cc2ccsc2)Cc2ncn(C)c21 (stereo unspecified),90.56%
15,CN(CC(=O)N1CCN(c2ncccn2)CC1)c1ccc(Cl)cn1,-31.13%
16,CCN(CC1CCOC1)C(=O)Cn1nnn(-c2cccs2)c1=O (stereo unspecified),-8.505%
17,O=C(NCCn1cccc1)c1c(O)cc(F)cc1F,114.7%
18,CN(C)CCN1CCC2(CCN(C(=O)c3ccncc3)CC2)C1=O.O=C(O)C(F)(F)F.O=C(O)C(F)(F)F,99.78%
19,O=c1[nH]cc(N2CCCCC2)c(=O)[nH]1,67.95%
20,CN(C)CCN1CCOCC2(CCCN(C(=O)Cc3ccccc3)C2)C1.O=C(O)C(F)(F)F.O=C(O)C(F)(F)F (stereo unspecified),-11.48%
21,COc1cccc2cc(CNCc3ccnc(N4CCOCC4)c3)oc12,-10.04%
22,Cc1nccn1Cc1nnc(C2CCCN(Cc3cccnc3)C2)n1C (stereo unspecified),-3.702%
23,Cc1ccccc1C1(CNC(=O)c2cccc(S(C)(=O)=O)c2)CC1,2.045%
24,Cc1cc(C)nc(NC(=O)C(C)Oc2ccc3c(c2)OCO3)n1 (stereo unspecified),15.82%

row,SMILES,Percent Effect
1,Cc1cccc2c1cnn2CCCNC(=O)C(C)C,-3.766%
2,CC(=O)NCC(=O)N1Cc2cnc(CC(C)C)nc2C1,15.63%
3,N#Cc1ccccc1CN1C[C@H]2CC[C@@H]1CN(C(=O)c1cccnc1)C2,-5.944%
4,CN1CCN(Cc2nnc(C3CCN(CC4CC4)CC3)n2C)CC1,-21.66%
5,COc1ccc(CN2C[C@@H]3CN(Cc4cccnc4)CCO[C@@H]3C2)cc1.O=C(O)C(F)(F)F.O=C(O)C(F)(F)F.O=C(O)C(F)(F)F,13.72%
6,CCC(=O)N1CCCC(c2ncc3c(n2)CCN(C)C3)C1 (stereo unspecified),111.8%
7,Cc1cc(N2CCC3(CCCN(CCO)C3=O)C2)nc2cc(Cl)ccc12 (stereo unspecified),98.58%
8,COc1ccc2c(c1)CN(Cc1nc3c(cnn3C)c(=O)[nH]1)CC2,-2.019%
9,Cc1noc([C@@H]2C[C@H]3OCC[C@H]3N(S(=O)(=O)N(C)C)C2)n1,112.3%
10,Cc1cc(-c2nc(-c3cccc(CN4CCOCC4)c3)no2)no1,-11.24%
11,CCCS(=O)(=O)NCC1OCCc2cn(CC3CCOCC3)nc21 (stereo unspecified),-15.6%
12,COc1ccccc1C(C#N)NC(=O)c1cccc2c1oc(=O)n2C (stereo unspecified),-5.303%
13,CCN(CC)Cc1nc(Cc2cccc(C(F)(F)F)c2)no1,107.6%
14,O[C@H]1CCN(CC2CCOC2)[C@H]1Cc1ccncc1 (stereo partly specified),-12.65%
15,CCn1cnnc1C1CCN(C(=O)c2cnc(C3CC3)s2)CC1,-9.527%
16,Cc1ccc2c(c1)[C@@H](CC(=O)N1CCOCC1)CCO2,86.47%
17,Cc1nn(C)c(Cl)c1C(=O)NCc1cccnc1N1CCOCC1,97.98%
18,O=C([C@H]1C[C@@H]2CN(c3ncc(F)cn3)C[C@H]1O2)N1CCOCC1,99.35%
19,CC1(c2ccccc2)CCCN(Cc2nnc(-c3cccnc3)o2)C1 (stereo unspecified),-17.9%
20,Fc1cccc(N2CCCC3(CN(Cc4ccco4)CCO3)C2)c1.O=C(O)C(F)(F)F.O=C(O)C(F)(F)F (stereo unspecified),-7.933%
21,Cc1cccc(-c2noc(CN3CCc4c(ncn4C4CC4)C3)n2)c1,-0.5665%
22,Cc1cnc(N2CCCn3c(nnc3Cn3cccn3)C2)nc1,-6.744%
23,CC(C)n1ccnc1C1CCN(C(=O)c2cc[nH]n2)CC1,7.968%
24,COc1cccc(COCC(=O)N2CCCC(N3CCCC3)CC2)c1 (stereo unspecified),-3.543%
